Screening results as filed in PubChem BioAssay.
Shown are actives, neighbours in structure and some others; about 2.7% of the full set was active somewhere.
SKN-1 block = blocks SKN-1 activity in C. elegans; inhibition, % at 21.8 µM; actives 0.49% (n = 360,000); AID 624304; C. elegans VP596 Pgst-4::GFP/RFP ratio, acrylamide-induced, 24 h;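 active = interference check ratio from 0.5 to 1.5 plus GFP to RFP signal ratio inhibition reaching or exceeding a fixed threshold, cut at about 30% in these data, passing the limit was not always enough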
ATG4B inhibitor = ATG4B (human) cysteine protease inhibition; inhibition, % at 8.33 µM; AID 504462; Q9Y4P1; actives 0.51% (n = 340,000); ATG4B cleavage of LC3-PLA2, NBD-HPC fluorescence, 1 h; in the data active = inhibition above about 40%
CendR NRP1 mod = alters CendR peptide binding to human NRP-1; FAM-RPARPAR peptide binding to NRP-1, fluorescence polarization; inhibition, % at 25 µM; actives 0.85% (n = 360,000); AID 602438;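 active = inhibition or corrected inhibition above about 18%, plus a signal ratio from 0.5 to 1.5, limit read from the data, passing the limit was not always enough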
Target sequence (O14786 whole entry, looked up): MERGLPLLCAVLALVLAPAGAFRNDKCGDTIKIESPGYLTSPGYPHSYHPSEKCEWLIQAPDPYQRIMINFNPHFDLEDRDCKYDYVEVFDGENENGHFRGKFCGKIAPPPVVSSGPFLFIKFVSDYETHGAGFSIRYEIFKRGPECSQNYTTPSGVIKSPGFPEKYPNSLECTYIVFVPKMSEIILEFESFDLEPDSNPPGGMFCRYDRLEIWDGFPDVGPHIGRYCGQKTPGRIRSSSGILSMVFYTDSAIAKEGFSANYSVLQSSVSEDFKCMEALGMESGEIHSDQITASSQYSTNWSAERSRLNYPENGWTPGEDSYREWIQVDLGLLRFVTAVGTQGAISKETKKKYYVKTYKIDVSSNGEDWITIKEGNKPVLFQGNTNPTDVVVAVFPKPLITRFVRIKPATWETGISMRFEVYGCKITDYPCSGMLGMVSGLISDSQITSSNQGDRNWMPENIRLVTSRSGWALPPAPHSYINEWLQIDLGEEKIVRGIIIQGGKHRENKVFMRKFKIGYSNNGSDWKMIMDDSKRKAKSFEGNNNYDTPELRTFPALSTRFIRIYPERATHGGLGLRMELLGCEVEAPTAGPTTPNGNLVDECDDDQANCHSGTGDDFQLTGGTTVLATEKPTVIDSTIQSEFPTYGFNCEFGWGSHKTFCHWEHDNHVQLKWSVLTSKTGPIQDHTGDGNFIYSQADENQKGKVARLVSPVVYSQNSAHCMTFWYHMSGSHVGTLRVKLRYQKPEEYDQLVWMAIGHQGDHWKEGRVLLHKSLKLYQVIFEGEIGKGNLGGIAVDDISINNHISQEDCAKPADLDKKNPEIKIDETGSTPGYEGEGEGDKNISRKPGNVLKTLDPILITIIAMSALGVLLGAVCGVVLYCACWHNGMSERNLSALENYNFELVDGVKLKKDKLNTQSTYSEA
CFTR F508del cor = correctors of CFTR F508del function in bronchial epithelial cells; AID 720511; actives 0.36% (n = 350,000); CFBE cells, YFP halide quenching; stimulated with forskolin plus potentiator P3; % fluorescence drop versus neutral controls; activity (quench increase), % at 7.58 µM;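 active = mean added fluorescence quench of at least 8% versus neutral control, with both replicates also reaching 8%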;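 also: cells transiently co-express mutant CFTR-F508del with the halide-sensitive YFP; corrector assay measuring rescue of mutant channel to the surface after 24 h compound exposure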
MPTP block = blocks calcium-induced mitochondrial swelling; isolated mouse mitochondria, Ca2+ swelling absorbance, 30 min; inhibition, % at 10 µM; AID 602449; actives 1.4% (n = 360,000);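 active = inhibition of 50% or more, scaled per plate between neutral and stimulator controls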;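 also: 0% = DMSO wells given calcium and 100% = 1 mM EGTA wells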
Rh123 counter = Rhodamine 123 counter-screen of mitochondrial pore hits; shares compounds with MPTP block; isolated mitochondria, membrane potential, Rhodamine 123 fluorescence; inhibition, % at 10 µM; actives 78% (n = 5,000); AID 624504; in the data active = inhibition above about 22%;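 also: 0% = DMSO vehicle and 100% = positive control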
MPTP abs DR = dose response confirmation of mitochondrial permeability transition pore inhibitors | isolated mitochondria swelling, absorbance | shares compounds with MPTP block | actives 58% (n = 780) | IC50, µM; in the data active = IC50 below about 20 µM
MPTP cs DR = MPTP inhibitor counter-screen activity, dose response; shares compounds with MPTP block; isolated mitochondria counterscreen, fluorescence read-out; IC50, µM; actives 49% (n = 780); AID 651564; in the data active = IC50 below about 80 µM
* = called active by the depositor; i = inactive; . = no result shown.

SMILES	SKN-1 block	ATG4B inhibitor	CendR NRP1 mod	CFTR F508del cor	MPTP block	Rh123 counter	others
C[C@@H]1CN([C@H](C)CO)C(=O)c2cc(NC(=O)Nc3cccc4ccccc34)ccc2O[C@H]1CN(C)Cc1ccncc1	.	.	.	1	.	.
C=CCSc1nnc(-c2cccnc2)o1	5	-3	4	0	0	.
O=C(C[C@@H]1C=C[C@H](NS(=O)(=O)c2ccccc2)[C@H](CO)O1)NCCN1CCCCC1	.	.	.	2	.	.
CCOC(=O)Cn1c(=N)n(CCOc2cccc(C)c2)c2ccccc21	16	-10	0	.	88*	0	MPTP abs DR=5.3*;MPTP cs DR=57*
Cc1cccc(Nc2nc(NCc3ccco3)c3ccccc3n2)c1	21	4	-10	0	91*	90*
O=Cc1ccc(OCC(=O)NCC2CCCO2)cc1 (stereo not given)	1	-4	5	3	64*	0	MPTP abs DR=>100;MPTP cs DR=>80
Cc1ccc(CN2CCN(CC(=O)NCCCN3CCN(c4ccc(F)cc4)CC3)C2=O)cc1	0	-4	-16	.	56*	12	MPTP abs DR=14*;MPTP cs DR=18*
C[C@@H]1CN([C@@H](C)CO)C(=O)c2cc(NC(=O)Nc3ccc(C(F)(F)F)cc3)ccc2O[C@@H]1CN(C)S(=O)(=O)c1cn(C)cn1	.	.	.	4	.	.
OCCNCc1ccc(OCc2ccc(Cl)cc2Cl)cc1	0	-1	7	3	94*	-6	MPTP abs DR=4.2*;MPTP cs DR=>80
Cc1ccc2nc(SCc3nc4c(cnn4-c4ccccc4)c(=O)[nH]3)[nH]c2c1	6	-7	-7	.	73*	85*
COc1cccc(NC(=O)CCNS(=O)(=O)c2cccc3nonc23)c1	-5	0	13	2	0	.
COc1cccc(C(=O)Nc2sc3c(c2C(=O)O)CCCC3)c1	2	9	2	-2	3	.
Nc1c(-c2ccccc2)c(CSc2nc3ccccc3[nH]2)nn1-c1ccc(Cl)cc1	3	38	-8	.	5	.
COc1cc2c(cc1[N+](=O)[O-])-c1ccccc1C2	9	-6	-6	-1	-1	.
COc1ccc(NC(=S)Nc2nc(CC(=O)Nc3ccccc3OC)cs2)cc1	5	-13	-6	.	75*	79*
CCCS(=O)(=O)N1CCCC(C(=O)NC2CCCC(C)C2C)C1 (stereo not given)	5	2	0	.	-10	.
C=CCc1cccc(/C=N/NC(=O)CCCNc2ccc(C)cc2)c1O	-6	-13	-8	.	54*	30*
Cc1cc(C)cc(NCc2cc(=O)oc3cc(-c4ccccc4)c(O)cc23)c1	1	-2	-3	.	12	.
O=C(Nc1ccc(Cl)cc1)Nc1ccc(N2CCCC2)c(S(=O)(=O)Nc2ccccc2Cl)c1	8	-5	-8	.	98*	48*
Cc1nc2c(-c3ccc(Cl)cc3)c(C)[nH]n2c(=O)c1Cc1ccccc1	12	-2	2	-3	69*	91*
c1ccc(Oc2cc(-c3ccccc3)nc(-c3ccccc3)n2)cc1	6	0	-2	1	1	.
COc1ccc(C2=CC(=O)N(Nc3ccccc3)C2=O)cc1	-7	-11	5	.	61*	-8
N#Cc1cccc(NC(=S)Nc2ccccc2)c1	12	6	2	.	82*	90*
O=C(Nc1ccncc1)Nc1cccc(C(F)(F)F)c1	-9	-4	8	-1	81*	99*
COc1ccc2c3c([nH]c2c1)[C@H](CO)N(C(=O)c1cccnc1)CC31CCN(Cc2ccccc2)CC1	.	.	.	0	.	.
SMILES	SKN-1 block	ATG4B inhibitor	CendR NRP1 mod	CFTR F508del cor	MPTP block	Rh123 counter	others
COC(=O)c1sccc1NC(=O)c1ccccc1	15	22	-4	.	2	.
Cc1[nH]n(-c2ncc(-c3ccccc3)s2)c(=O)c1C(c1ccc(Cl)cc1)C(C#N)C#N (stereo not given)	6	30	-37	.	103*	25*
O=c1oc2ccccc2c(Nc2ccc3ccccc3c2)c1[N+](=O)[O-]	8	2	2	.	62*	78*
CC(C)N1C(=O)S/C(=C/c2ccc(Sc3nc4ccccc4[nH]3)o2)C1=O	-3	4	-57	7	100*	88*
O=C(Nc1ccc(Oc2cccc(C(F)(F)F)c2)nc1)c1cccs1	-8	17	5	-1	50*	57*
CNC[C@H]1OCCCC[C@@H](C)Oc2ccc(N(C)C)cc2C(=O)N([C@@H](C)CO)C[C@H]1C	.	.	.	3	.	.
NC(=O)c1ccc(C(F)(F)F)n(Cc2ccc(Cl)cc2)c1=O	42	-2	-3	.	1	.
C[C@H]1CCCCO[C@H](CN(C)CC2CCCCC2)[C@@H](C)CN([C@@H](C)CO)C(=O)c2cc(NC(=O)Nc3cccc4ccccc34)ccc2O1	.	.	.	-1	.	.
CCCC#Cc1ccc([C@H]2[C@@H](CO)N3C(=O)CN(C(=O)c4ccc(F)cc4)C[C@@H]23)cc1	.	.	.	-3	.	.
Cc1ccc(N/C(N)=N/c2nc(CSc3ccccn3)cc(=O)[nH]2)c(C)c1	12	-2	4	3	4	.
CC(C)NC(=O)Nc1ccc2c(c1)C(=O)N([C@H](C)CO)C[C@H](C)[C@H](CN(C)C(=O)Nc1ccc(F)cc1)OCCCC[C@H](C)O2	.	.	.	-1	.	.
O=C(NCCCCCCNC(=O)c1ccc(Br)s1)c1ccc(Br)s1	3	-5	-8	.	54*	36*
CC(C)NC(=O)N(C)C[C@H]1Oc2ccc(NS(=O)(=O)c3ccc(F)cc3)cc2C(=O)N([C@@H](C)CO)C[C@H]1C	.	.	.	-3	.	.
Cc1ccc(/C=N/N2C(=S)SC(C)(C)C2N(O)C(=O)Nc2ccc([N+](=O)[O-])cc2)cc1 (stereo not given)	15	-4	13	.	91*	87*
COCc1[nH]nc2c1C(c1ccc3c(c1)OCO3)N(Cc1ccccc1)C2=O (stereo not given)	.	.	.	2	.	.
Cc1cc(CN(C)C(=O)c2cc(COc3ccc4ncccc4c3)on2)on1	2	-11	-4	2	96*	73*
COc1ccc2c3c([nH]c2c1)[C@H](CO)N(C(=O)Nc1ccc(F)cc1)CC31CN(C(=O)Nc2ccccc2)C1	.	.	.	0	.	.
O=C1c2cccc(OCC(=O)N3CCCc4ccccc43)c2CCN1Cc1cccnc1	6	2	-6	6	82*	34*
COc1ccc(NC(=O)Nc2nnc(C(C)(C)C)s2)cc1	-8	-7	0	-4	13	.
